# From PubChem BioAssay AID488890 (Southern Research Specialized Biocontainment Screening …, 2010)
# Out of some 320,000 compounds screened, about 1,300 (0.41%) were called active. Inconclusive results (about 3%) are left out. How the calls were made is not given here. The list is a sample of the results. Measured potencies and affinities stand elsewhere.
# Assay: growth inhibition of non-replicating M. tuberculosis (AID 488890);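 further: plate controls were DMSO cells for no effect and high antibiotic wells for full effect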
# Details: Mycobacterium tuberculosis non-replicating, at 25 µM, stronger effect = higher value
row,Compound,inhibition [%]
1,O=S(=O)(c1cccc2nsnc12)N1CCc2ccccc2C1,3.1
2,Clc1ccc(SCCCN2CCCCC2)cc1,5.39
3,CC1CCCN(CCOCCSc2ccccc2)C1 (stereo not given),13.4
4,COc1ccc(S(=O)(=O)N2CCCC(C(=O)NC3CCCCC3)C2)cc1 (stereo not given),-6.21
5,COC(=O)CN(C#N)c1nc(OC)nc(N(C)C)n1,2.2
6,CCOC(=O)CN(C#N)c1nc(C)cc(C)n1,1.75
7,O=C(COc1cccc2ccccc12)Nc1cc(Cl)ccc1C(=O)O,69.4
8,CN(c1cccc(Cl)c1)S(=O)(=O)c1cccc(C(=O)Nc2nc3ccccc3[nH]2)c1,7.4
9,CCOc1ccccc1OCCCC(=O)Nc1nc2ccccc2[nH]1,12.7
10,O=C(COc1ccccc1)Nc1nc2ccccc2[nH]1,75.5
11,CCOc1ccccc1OCC(=O)Nc1nc2ccccc2[nH]1,34.2
12,COc1ccc(Cl)cc1C(=O)Nc1nc2ccccc2[nH]1,62.4
13,COc1ccc(C(=O)Nc2nc3ccccc3[nH]2)cc1OC,22.2
14,O=C(COc1ccccc1C(=O)O)Nc1cccc2ccccc12,15.8
15,CCN(CC)S(=O)(=O)c1ccc(NC(=O)c2cccs2)cc1,-5.05
16,O=C(COc1ccccc1C(=O)Nc1ccccc1)c1ccc(F)cc1,2.88
17,Cc1sc(NC(=O)C2CSC3(C)CCC(=O)N23)nc1-c1ccc(F)cc1 (stereo not given),23.3
18,CNC(=O)C1CCC(=O)N1Cc1ccccc1Cl (stereo not given),-5.58
19,Cc1[nH]c2ccccc2c1CC#N,-7.72
20,COC(=O)CNC(=O)COC(=O)/C=C/c1cccs1,-8.45
21,COc1ccc(/C=C2\N=C(C(C)(C)C)OC2=O)c(OC)c1,64.4
22,CN(C)c1ccc(C=C2C(=O)OC(C)(C(C)(C)C)OC2=O)cc1 (stereo not given),-8.32

row,Compound,inhibition [%]
1,CCN(C[C@H]1N[C@@](C)(C(=O)OC)[C@H]2C(=O)N(C)C(=O)[C@@H]12)C(=O)C1CCCCC1,1.05
2,CS(=O)(=O)Nc1ccccc1C(=O)NC1CC2CCC1C2 (stereo not given),-26.9
3,COc1ccc(NC(=O)Cn2c(=O)n(CC3CCCO3)c(=O)c3cc(OC)c(OC)cc32)cc1OC (stereo not given),3.8
4,COC(=O)c1ccccc1OCCOCCOc1cccc2cccnc12,-0.9
5,O=C(c1ccc(Cl)cc1)N1CCCCC(Sc2nnc(-c3ccc4c(c3)OCO4)o2)C1=O (stereo not given),17.2
6,O=C1OCCC1Sc1nnc(-c2ccc3c(c2)OCO3)o1 (stereo not given),0.17
7,Cc1ccc(S(=O)(=O)N(C)C)cc1-n1c(SCC(=O)Nc2ccc(F)cc2)nc2ccccc2c1=O,26.8
8,CC(=O)/C=C\c1ccccc1OC(=O)c1cc2ccccc2oc1=O,18
9,COC(=O)c1ccccc1OC(=O)c1cc2ccccc2oc1=O,17.4
10,Cc1ccc(NC(=O)C2(S(=O)(=O)c3ccc(C)cc3)CC2)cc1,7.01
11,CCCOc1ccc(C(=O)Nc2ccc(NC(=O)c3cccs3)cc2)cc1,-8.66
12,CCCC(=O)Nc1ccc(C(=O)NNC(=S)NC(=O)c2cccs2)cc1,-6.93
13,COc1ccc(C(=O)NC(=S)NNC(=O)c2ccco2)cc1,78.5
14,CCCCOc1ccc(C(=O)NCC(=O)NNC(=O)c2ccco2)cc1,9.92
15,c1cnc2c(OCc3cn4cccnc4n3)cccc2c1,24.9
16,CCC(C(=O)NCc1ccco1)N(C(=O)CNS(=O)(=O)c1ccccc1)C1CCCCC1 (stereo not given),18.4
17,COc1ccc(-n2c(SCC(=O)O)nnc2-c2ccc(NC(=O)c3ccccc3)cc2)cc1,9.48
18,COc1ccc(-c2nnc(SCC#N)o2)cc1,65.7
19,COc1ccc(NCc2nnc(-c3ccccc3)o2)cc1,69.4
20,CCOc1ccc(-c2nnc(-c3ccc(OC)cc3)o2)cc1,53.7
21,Cc1nnc(SCc2ccc([N+](=O)[O-])cc2)o1,16.4
22,COc1ccc(-c2nnc(SCc3cc(C)cc(C)c3)o2)cc1,42.9

row,Compound,inhibition [%]
1,CC(=O)CSc1nnc(Cc2ccc([N+](=O)[O-])cc2)o1,70.9
2,COc1ccc(-c2ccc(-c3nnc(Cc4ccc(OC)c(OC)c4)o3)cc2)cc1,15.8
3,CCCc1nnc(-c2cc(OC)c(OC)c(OC)c2)o1,7.1
4,Cn1c(=O)c(=O)n(C)c2cc(S(=O)(=O)N3CCOCC3)ccc21,-6.34
5,COC(=O)c1cc(S(=O)(=O)NCc2ccccc2Cl)c[nH]1,-3.81
6,Cc1ccc2c(c1)N(S(=O)(=O)c1ccc(CN3C(=O)c4cccnc4C3=O)cc1)CCO2,15.3
7,Cn1c(SCc2cccnc2)nc2cccnc21,-20.7
8,CC/C(=N\N=C1\SC(C)C(=O)N1Cc1ccco1)c1ccccc1 (stereo not given),32
9,COc1ccccc1CNC(=O)c1cnn2c(C(F)F)cc(C)nc12,24.9
10,COc1ccccc1N1CCN(S(=O)(=O)CCNC(=O)C2CC2)CC1,-6.08
11,COc1ccc(-c2cc(C(F)F)n3ncc(C(=O)Nc4cnn(Cc5ccccc5)c4)c3n2)cc1,-6.39
12,Fc1ccc(-c2nnc(Cc3nnc(-c4ccc(F)cc4)o3)o2)cc1,-8.26
13,O=[N+]([O-])c1ccc(Cc2nnc(-c3ccc(F)cc3)o2)cc1,72.1
14,Clc1ccccc1OCc1nnc(-c2ccccc2Br)o1,29.1
15,Cc1cccc(NCc2ccccc2O)c1C,12.1
16,c1ccc(CN2CCN(Cc3nnc(-c4ccccc4)o3)CC2)cc1,30.8
17,COc1ccc(OC)c(NCc2nnc(-c3ccccc3)o2)c1,77
18,c1ccc(OCc2nnc(-c3ccccc3)o2)cc1,62.3
19,O=[N+]([O-])c1ccc(Cc2nnc(-c3ccccc3Cl)o2)cc1,34.9
20,O=C(Nc1nn(Cc2ccc(Cl)cc2)cc1Br)c1ccc(COc2ccccc2Cl)o1,44.8
21,CCc1cc(CC)c(/C=N/NC(N)=O)c(CC)c1,6.49
22,COc1ccc(-n2cnc3sc4c(c3c2=O)CCCC4)cc1,26

row,Compound,inhibition [%]
1,CC(C)c1nnc(NC(=O)CN2C(=O)c3ccccc3C2=O)s1,-1.11
2,Cc1ccc(-n2ncc(C(=O)N3CCN(C(=O)c4ccco4)CC3)c2C2CCN(C(=O)OC(C)(C)C)CC2)cc1C,-1.31
3,O=C(C1CCC1)N1CCc2cc(S(=O)(=O)NCCCN3CCCCC3)ccc21,-2.13
4,CCOC(=O)c1c(NC(=O)Nc2ccc(F)cc2)sc2c1CCN(C)C2,0.96
5,C=CCn1c(O)c(C(CC)=NCCc2c[nH]c3ccccc23)c(=O)[nH]c1=O,18.7
6,O=[N+]([O-])c1cccc(-c2nnc(C3CC3)o2)c1,8.89
7,Clc1ccc(-c2nnc(C3CC3)o2)cc1,63
8,COc1cc(NC(=O)c2ccc(Cl)cc2)c(Cl)cc1NC(=O)c1cccnc1,-8.85
9,Cc1ccccc1CN1CCC(C(=O)Nc2ccc(Oc3cccnc3)cc2)CC1,30.1
10,COc1cccc(O)c1CN1CCC(C(=O)Nc2ccc(Oc3cccnc3)cc2)CC1,19.3
11,CC1Cc2ccccc2N1C(=O)CO/N=C/c1ccccc1OC(F)F (stereo not given),-12.1
12,C=CCn1c(O)c(N=NC(=O)C(O)c2ccccc2)c2ccccc21 (stereo not given),15.4
13,CC(OC(=O)c1snc(C(=O)NC2CCCCC2)c1N)C(=O)NC(C)(C)C (stereo not given),48.2
14,CC(OC(=O)c1snc(C(=O)NC2CCCCC2)c1N)C(=O)NC1CCCCC1 (stereo not given),-11.8
15,CCOC(=O)c1snc(C(=O)NC2CCCCC2)c1N,64.4
16,CC(C)(C)NC(=O)CN(C(=O)c1snc(C(=O)NC2CCCCC2)c1N)c1ccc(F)cc1,-3.77
17,C/C(=N\NC(=O)C(C)Nc1cccc(Cl)c1)c1ccc([N+](=O)[O-])cc1 (stereo not given),6.72
18,Cc1ccc2oc(=O)c3cnn(CC(=O)NCCC(C)C)c3c2c1,-1
19,COCCN1C(=O)N[C@@H](c2ccccc2)[C@@H](C(=O)OC)[C@H]1C,-23.2
20,CC(C)NC(=O)C(c1ccc(F)cc1)N(C(=O)CCC(=O)Nc1ccccn1)C1CCCCC1 (stereo not given),-1.84
21,O=C1Nc2ccccc2C1Cc1ccccc1 (stereo not given),24.6
22,FC(F)(F)c1cc(CO[C@@H]2CCCN[C@@H]2c2ccccc2)cc(C(F)(F)F)c1,63.4

row,Compound,inhibition [%]
1,CCOc1ccc(Br)cc1/C=N/NC(=O)c1ccncc1,73.7
2,COc1ccc(C(=O)NCCc2c[nH]c3ccccc23)cc1,25.8
3,COc1ccc(CNC(=O)CCc2c[nH]c3ccccc23)cc1,-7.3
4,Cc1ccc(NC(=O)COC(=O)Cc2c[nH]c3ccccc23)cc1C,35.7
5,CS(=O)(=O)c1ccc(Cl)c(NC(=O)COC(=O)Cc2c[nH]c3ccccc23)c1,-10
6,O=C(COC(=O)Cc1c[nH]c2ccccc12)Nc1cccc2ccccc12,2.45
7,COc1ccc(NC(=O)COC(=O)CCCc2c[nH]c3ccccc23)cc1OC,16.1
8,Cc1cccc(NC(=O)COC(=O)Cc2c[nH]c3ccccc23)c1C,6.74
9,CS(=O)(=O)c1ccc(Cl)c(NC(=O)COC(=O)CCc2c[nH]c3ccccc23)c1,74.8
10,CCc1ccccc1N(C(=O)c1snc(C(N)=O)c1N)C(C(=O)NCC1CCCO1)c1ccc(C)o1 (stereo not given),37.2
11,C[C@H]1COC(=O)[C@H](Cc2ccc(F)cc2)C/C=C\C[C@H](CC(=O)NCCO)C(=O)N1,6.21
12,CCCCN(C(=O)C1CCC1)c1c(N)n(CCC)c(=O)[nH]c1=O,-13.3
13,COc1cc(OC)c(C2=NOC(C(=O)NCc3cccnc3)C2)cc1Cl (stereo not given),2.26
14,COc1ccc(NC(=O)c2coc3ccccc23)cc1OC,48.1
15,C[C@H](OC(=O)N1CCN(C(c2ccccc2)c2ccccc2)CC1)[C@@H]1O[C@@]2(C)CCC[C@H]1O2,3.49
16,COCCN1C(=O)c2ccccc2C(C(=O)N2CCN(c3ccccc3)CC2)C1c1ccc(F)cc1 (stereo not given),30
17,COc1cccc(NC(=O)COC(=O)CCCc2c[nH]c3ccccc23)c1,58.5
18,CC(=O)Nc1ccc(NC(=O)COC(=O)CCCc2c[nH]c3ccccc23)cc1,13.7
19,NS(=O)(=O)c1cccc(NC(=O)COC(=O)CCCc2c[nH]c3ccccc23)c1,7.86
20,O=C(COC(=O)c1c[nH]c2ccccc12)Nc1ccc([N+](=O)[O-])cc1,-4.96
21,Cc1ccc(NC(=O)CCc2c[nH]c3ccccc23)nc1,65.6
22,Cc1ccnc(NC(=O)CCCc2c[nH]c3ccccc23)c1,11.4
